ChEMBL document CHEMBL1961873, “Compounds: GSK PKIS; Assays: Nanosyn kinase panel” (2012)

What was measured:
[1] = molecular target: Death-associated protein kinase 1 (Homo sapiens) (UniProt P53355); settings: at 1 µM;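 note: each value is a mean inhibition figure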
[2] = molecular target: T1, Serine/threonine-protein kinase DCLK2 (Homo sapiens) (UniProt Q8N568); settings: at 0.1 µM
T1 sequence (whole entry): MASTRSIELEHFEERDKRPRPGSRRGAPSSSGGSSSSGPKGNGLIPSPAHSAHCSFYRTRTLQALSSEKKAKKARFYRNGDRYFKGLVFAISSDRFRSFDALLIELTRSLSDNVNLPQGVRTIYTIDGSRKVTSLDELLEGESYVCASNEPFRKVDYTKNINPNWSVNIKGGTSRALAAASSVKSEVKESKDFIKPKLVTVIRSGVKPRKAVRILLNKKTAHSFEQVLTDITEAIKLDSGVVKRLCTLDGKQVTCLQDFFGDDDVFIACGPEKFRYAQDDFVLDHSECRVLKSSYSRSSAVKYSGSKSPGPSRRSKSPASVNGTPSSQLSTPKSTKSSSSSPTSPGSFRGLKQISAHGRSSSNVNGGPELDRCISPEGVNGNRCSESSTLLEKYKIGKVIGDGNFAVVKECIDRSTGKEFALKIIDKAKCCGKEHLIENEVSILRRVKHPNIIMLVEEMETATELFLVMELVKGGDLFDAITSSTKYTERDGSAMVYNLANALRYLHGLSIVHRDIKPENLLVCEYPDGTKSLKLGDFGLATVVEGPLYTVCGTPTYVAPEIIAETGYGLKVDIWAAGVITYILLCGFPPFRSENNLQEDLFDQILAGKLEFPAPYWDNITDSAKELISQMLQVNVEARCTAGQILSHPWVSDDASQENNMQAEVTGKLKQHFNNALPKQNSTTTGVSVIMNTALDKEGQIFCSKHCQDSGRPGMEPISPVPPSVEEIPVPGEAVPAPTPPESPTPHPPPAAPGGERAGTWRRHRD

[3] = molecular target: T1, Serine/threonine-protein kinase DCLK2 (Homo sapiens); settings: at 1 µM
[4] = molecular target: MAP kinase-activated protein kinase 2 (Homo sapiens) (UniProt P49137); settings: at 0.1 µM
[5] = molecular target: MAP kinase-activated protein kinase 2 (Homo sapiens) (UniProt P49137); settings: at 1 µM
[6] = molecular target: MAP kinase-activated protein kinase 3 (Homo sapiens) (UniProt Q16644); settings: at 0.1 µM
[7] = molecular target: MAP kinase-activated protein kinase 3 (Homo sapiens) (UniProt Q16644); settings: at 1 µM
[8] = molecular target: Serine/threonine-protein kinase MARK1 (Homo sapiens) (UniProt Q9P0L2); settings: at 0.1 µM
[9] = molecular target: Serine/threonine-protein kinase MARK1 (Homo sapiens) (UniProt Q9P0L2); settings: at 1 µM
[10] = molecular target: MAP/microtubule affinity-regulating kinase 3 (Homo sapiens) (UniProt P27448); settings: at 0.1 µM
[11] = molecular target: MAP/microtubule affinity-regulating kinase 3 (Homo sapiens) (UniProt P27448); settings: at 1 µM
[12] = molecular target: T2, MAP/microtubule affinity-regulating kinase 4 (Homo sapiens) (UniProt Q96L34); settings: at 0.1 µM
T2 sequence (whole entry): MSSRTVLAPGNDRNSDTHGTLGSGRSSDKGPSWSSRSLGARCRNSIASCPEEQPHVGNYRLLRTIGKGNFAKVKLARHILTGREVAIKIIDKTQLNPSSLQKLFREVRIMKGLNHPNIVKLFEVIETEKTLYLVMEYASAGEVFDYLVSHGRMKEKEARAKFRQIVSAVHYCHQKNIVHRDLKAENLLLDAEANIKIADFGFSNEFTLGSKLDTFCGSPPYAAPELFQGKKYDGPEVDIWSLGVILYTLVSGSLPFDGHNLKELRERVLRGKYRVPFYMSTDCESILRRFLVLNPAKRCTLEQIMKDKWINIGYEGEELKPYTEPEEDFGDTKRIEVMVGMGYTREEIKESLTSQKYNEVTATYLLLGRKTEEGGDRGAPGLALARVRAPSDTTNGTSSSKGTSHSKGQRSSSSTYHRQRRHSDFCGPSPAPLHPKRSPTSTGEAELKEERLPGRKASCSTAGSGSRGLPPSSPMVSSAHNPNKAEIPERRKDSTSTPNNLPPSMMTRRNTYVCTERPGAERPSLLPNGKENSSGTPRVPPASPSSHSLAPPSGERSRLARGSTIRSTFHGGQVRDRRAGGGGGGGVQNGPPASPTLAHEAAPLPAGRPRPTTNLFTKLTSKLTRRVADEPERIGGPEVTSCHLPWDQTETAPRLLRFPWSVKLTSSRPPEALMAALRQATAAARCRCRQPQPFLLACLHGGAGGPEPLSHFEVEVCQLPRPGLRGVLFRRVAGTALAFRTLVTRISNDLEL

[13] = molecular target: T2, MAP/microtubule affinity-regulating kinase 4 (Homo sapiens); settings: at 1 µM
[14] = molecular target: Maternal embryonic leucine zipper kinase (Homo sapiens) (UniProt Q14680); settings: at 0.1 µM
[15] = molecular target: Maternal embryonic leucine zipper kinase (Homo sapiens) (UniProt Q14680); settings: at 1 µM
[16] = molecular target: MAP kinase-interacting serine/threonine-protein kinase 1 (Homo sapiens) (UniProt Q9BUB5); settings: at 0.1 µM
[17] = molecular target: MAP kinase-interacting serine/threonine-protein kinase 1 (Homo sapiens) (UniProt Q9BUB5); settings: at 1 µM
[18] = molecular target: MAP kinase-interacting serine/threonine-protein kinase 2 (Homo sapiens) (UniProt Q9HBH9); settings: at 0.1 µM
[19] = molecular target: MAP kinase-interacting serine/threonine-protein kinase 2 (Homo sapiens) (UniProt Q9HBH9); settings: at 1 µM
[20] = molecular target: Serine/threonine-protein kinase MARK2 (Homo sapiens) (UniProt Q7KZI7); settings: at 0.1 µM;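 note: mean percent inhibition of PAR-1Balpha kinase activity, reported from the GSK PKIS screen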
Serine/threonine-protein kinase MARK2 (Homo sapiens), sequence (Q7KZI7 whole entry): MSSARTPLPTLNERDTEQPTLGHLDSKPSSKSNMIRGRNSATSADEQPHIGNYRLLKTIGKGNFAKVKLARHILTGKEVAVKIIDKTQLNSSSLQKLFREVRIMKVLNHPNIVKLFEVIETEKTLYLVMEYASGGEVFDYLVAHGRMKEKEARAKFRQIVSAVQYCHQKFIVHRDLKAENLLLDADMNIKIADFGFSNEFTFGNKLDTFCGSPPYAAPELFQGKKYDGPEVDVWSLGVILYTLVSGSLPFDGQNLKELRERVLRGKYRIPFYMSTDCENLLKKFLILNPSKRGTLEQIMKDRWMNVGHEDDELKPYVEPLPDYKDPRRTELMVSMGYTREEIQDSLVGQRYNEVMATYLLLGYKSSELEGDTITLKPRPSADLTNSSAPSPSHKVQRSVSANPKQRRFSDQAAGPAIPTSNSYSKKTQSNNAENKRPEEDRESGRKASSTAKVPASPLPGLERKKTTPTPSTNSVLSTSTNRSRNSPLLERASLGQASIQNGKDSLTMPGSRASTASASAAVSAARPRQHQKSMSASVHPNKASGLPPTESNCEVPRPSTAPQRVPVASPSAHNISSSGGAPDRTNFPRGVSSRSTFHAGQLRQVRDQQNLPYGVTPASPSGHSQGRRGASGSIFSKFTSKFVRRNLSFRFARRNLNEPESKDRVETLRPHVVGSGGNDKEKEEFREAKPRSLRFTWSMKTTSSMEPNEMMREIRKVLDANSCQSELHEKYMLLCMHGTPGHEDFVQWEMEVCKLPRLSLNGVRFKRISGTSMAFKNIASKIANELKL

Death-associated protein kinase 1 (Homo sapiens), sequence (P53355 whole entry, looked up): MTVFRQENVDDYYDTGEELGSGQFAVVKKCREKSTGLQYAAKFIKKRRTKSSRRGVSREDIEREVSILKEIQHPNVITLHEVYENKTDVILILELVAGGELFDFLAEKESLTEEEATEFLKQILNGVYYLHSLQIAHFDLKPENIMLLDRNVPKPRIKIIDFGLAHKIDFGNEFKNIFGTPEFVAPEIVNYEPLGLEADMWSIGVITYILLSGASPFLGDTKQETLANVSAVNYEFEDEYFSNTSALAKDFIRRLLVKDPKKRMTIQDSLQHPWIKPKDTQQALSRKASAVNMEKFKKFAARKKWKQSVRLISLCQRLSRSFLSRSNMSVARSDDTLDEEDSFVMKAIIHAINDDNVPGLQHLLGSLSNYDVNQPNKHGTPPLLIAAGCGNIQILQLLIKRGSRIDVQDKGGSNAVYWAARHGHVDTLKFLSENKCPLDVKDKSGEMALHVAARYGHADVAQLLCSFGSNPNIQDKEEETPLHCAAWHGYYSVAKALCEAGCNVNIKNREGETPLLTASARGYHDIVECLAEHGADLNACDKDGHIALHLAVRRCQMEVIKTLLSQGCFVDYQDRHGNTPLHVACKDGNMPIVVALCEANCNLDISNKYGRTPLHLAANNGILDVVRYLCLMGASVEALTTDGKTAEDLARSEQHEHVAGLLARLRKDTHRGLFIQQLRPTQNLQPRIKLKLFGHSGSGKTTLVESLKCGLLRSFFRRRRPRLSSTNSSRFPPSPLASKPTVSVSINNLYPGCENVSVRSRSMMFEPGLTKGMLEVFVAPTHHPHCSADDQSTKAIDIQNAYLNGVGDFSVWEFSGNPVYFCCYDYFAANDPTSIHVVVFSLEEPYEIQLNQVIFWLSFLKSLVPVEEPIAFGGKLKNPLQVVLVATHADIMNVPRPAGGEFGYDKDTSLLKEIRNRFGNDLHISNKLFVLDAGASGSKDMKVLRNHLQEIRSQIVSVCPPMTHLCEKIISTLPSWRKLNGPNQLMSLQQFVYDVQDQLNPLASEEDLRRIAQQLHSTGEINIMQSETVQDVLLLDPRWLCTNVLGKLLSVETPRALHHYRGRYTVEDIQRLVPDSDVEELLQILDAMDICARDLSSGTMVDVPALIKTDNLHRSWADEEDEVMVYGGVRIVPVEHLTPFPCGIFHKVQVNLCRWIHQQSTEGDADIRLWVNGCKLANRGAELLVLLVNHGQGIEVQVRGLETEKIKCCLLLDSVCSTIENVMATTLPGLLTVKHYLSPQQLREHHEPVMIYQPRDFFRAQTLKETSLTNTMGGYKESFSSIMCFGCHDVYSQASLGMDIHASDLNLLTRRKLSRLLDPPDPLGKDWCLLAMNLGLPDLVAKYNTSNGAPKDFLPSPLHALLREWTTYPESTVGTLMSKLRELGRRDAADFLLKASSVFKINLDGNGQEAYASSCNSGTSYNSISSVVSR
MAP/microtubule affinity-regulating kinase 3 (Homo sapiens), sequence (P27448 whole entry, looked up): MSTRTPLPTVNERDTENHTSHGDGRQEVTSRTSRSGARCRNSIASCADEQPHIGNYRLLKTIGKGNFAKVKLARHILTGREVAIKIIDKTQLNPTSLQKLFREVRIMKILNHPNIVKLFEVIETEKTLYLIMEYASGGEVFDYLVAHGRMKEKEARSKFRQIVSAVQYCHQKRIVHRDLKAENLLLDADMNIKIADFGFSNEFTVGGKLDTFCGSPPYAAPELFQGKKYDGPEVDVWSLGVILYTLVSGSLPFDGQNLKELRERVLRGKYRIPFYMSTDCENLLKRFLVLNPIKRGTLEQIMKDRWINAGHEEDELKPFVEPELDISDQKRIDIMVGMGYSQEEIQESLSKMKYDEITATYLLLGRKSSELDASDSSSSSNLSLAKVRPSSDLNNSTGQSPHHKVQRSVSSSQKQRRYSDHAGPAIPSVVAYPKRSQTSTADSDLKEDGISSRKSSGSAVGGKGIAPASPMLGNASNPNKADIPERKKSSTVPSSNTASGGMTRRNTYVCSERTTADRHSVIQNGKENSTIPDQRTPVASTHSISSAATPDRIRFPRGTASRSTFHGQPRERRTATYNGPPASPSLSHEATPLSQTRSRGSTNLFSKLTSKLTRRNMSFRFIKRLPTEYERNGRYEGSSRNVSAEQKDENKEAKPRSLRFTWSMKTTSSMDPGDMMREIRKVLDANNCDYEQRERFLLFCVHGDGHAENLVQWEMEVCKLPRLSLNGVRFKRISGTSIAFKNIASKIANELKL
MAP kinase-activated protein kinase 2 (Homo sapiens), sequence (P49137 whole entry, looked up): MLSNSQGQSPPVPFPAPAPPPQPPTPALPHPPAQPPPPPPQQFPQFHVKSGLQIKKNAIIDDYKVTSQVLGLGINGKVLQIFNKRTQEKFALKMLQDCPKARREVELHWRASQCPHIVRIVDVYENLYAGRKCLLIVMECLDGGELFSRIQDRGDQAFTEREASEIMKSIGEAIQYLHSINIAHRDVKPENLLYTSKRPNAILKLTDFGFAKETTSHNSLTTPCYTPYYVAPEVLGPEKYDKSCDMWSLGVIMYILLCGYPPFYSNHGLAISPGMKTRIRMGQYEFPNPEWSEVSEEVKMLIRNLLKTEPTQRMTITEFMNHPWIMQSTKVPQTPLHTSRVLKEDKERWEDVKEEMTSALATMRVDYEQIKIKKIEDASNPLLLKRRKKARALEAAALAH
MAP kinase-interacting serine/threonine-protein kinase 1 (Homo sapiens), sequence (Q9BUB5 whole entry, looked up): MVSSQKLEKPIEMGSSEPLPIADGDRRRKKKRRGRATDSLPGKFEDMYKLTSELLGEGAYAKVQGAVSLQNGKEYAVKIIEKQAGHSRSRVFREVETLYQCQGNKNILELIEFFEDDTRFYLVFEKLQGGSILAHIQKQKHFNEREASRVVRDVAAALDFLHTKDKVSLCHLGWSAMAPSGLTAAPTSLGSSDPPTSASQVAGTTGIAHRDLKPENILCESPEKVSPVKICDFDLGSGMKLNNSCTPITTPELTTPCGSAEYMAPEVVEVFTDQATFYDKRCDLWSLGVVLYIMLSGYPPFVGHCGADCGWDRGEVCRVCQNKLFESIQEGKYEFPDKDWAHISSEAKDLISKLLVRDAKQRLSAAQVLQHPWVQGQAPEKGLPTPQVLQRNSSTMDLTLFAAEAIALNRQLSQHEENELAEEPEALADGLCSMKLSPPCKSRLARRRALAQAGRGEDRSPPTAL
MAP kinase-activated protein kinase 3 (Homo sapiens), sequence (Q16644 whole entry, looked up): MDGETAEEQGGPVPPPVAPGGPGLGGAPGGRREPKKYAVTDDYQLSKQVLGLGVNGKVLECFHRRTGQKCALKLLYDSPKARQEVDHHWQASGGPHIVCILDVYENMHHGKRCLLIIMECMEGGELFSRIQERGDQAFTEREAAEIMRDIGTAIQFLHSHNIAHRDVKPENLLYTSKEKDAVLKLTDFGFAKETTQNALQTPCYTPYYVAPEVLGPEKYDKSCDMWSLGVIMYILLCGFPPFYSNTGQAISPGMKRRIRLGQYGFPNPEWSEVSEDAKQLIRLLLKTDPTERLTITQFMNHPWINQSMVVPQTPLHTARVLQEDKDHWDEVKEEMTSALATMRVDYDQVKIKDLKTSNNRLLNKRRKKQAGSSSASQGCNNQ
Maternal embryonic leucine zipper kinase (Homo sapiens), sequence (Q14680 whole entry, looked up): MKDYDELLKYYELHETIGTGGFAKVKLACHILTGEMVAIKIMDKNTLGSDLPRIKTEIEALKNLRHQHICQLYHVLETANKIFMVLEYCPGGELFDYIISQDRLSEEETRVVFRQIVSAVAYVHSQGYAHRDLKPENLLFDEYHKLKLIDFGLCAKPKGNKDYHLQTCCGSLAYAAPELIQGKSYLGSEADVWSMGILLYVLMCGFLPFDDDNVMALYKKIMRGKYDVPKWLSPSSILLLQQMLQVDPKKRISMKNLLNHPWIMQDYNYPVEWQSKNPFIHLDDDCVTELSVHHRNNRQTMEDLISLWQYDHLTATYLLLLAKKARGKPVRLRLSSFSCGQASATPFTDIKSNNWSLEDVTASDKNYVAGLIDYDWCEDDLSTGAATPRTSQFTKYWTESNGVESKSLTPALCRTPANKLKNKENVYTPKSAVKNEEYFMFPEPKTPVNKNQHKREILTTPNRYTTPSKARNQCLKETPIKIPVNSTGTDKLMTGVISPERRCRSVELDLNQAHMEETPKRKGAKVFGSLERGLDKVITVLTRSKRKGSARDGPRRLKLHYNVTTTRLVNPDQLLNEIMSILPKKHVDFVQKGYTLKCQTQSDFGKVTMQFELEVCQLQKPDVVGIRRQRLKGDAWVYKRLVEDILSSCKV

| Compound | inhibition [1] | inhibition [2] | inhibition [3] | inhibition [4] | inhibition [5] | inhibition [6] | inhibition [7] | inhibition [8] | inhibition [9] | inhibition [10] | inhibition [11] | inhibition [12] | inhibition [13] | inhibition [14] | inhibition [15] | inhibition [16] | inhibition [17] | inhibition [18] | inhibition [19] | inhibition [20] |
| --- | --- | --- | --- | --- | --- | --- | --- | --- | --- | --- | --- | --- | --- | --- | --- | --- | --- | --- | --- | --- |
| FC(F)(F)c1cccc(Nc2nccc(-c3cnn4nc(-c5ccccc5)ccc34)n2)c1 | 1.95% | -0.23% | 2.76% | 1.22% | -0.44% | 3.72% | 2.87% | 2.35% | 2.53% | 3.77% | 1.86% | 1.13% | 1.01% | 4.89% | 32.3% | 2.28% | 2.48% | 0.22% | 4.37% | -0.36% |
| O=C(NCC1CC1)c1ccc(-c2cccc(C(=O)NC3CC3)c2)cc1 | 3.86% | 1.31% | -0.41% | 0.95% | 1.17% | 2% | 3.94% | 2.23% | 1.62% | 4.12% | 6.77% | 0.89% | 0.47% | 1.66% | 0.83% | 1.09% | 0.19% | -1.06% | 0.04% | 0.08% |
| Fc1ccc(-c2ncn(C3CCNCC3)c2-c2ccnc(Oc3ccc4c(c3)OCO4)n2)cc1 | -4.62% | 2.01% | 2.26% | 0% | -0.67% | 29.6% | 31.2% | 2.98% | 5.01% | 3.59% | 5.12% | 2.61% | 3.33% | 6.04% | 6.41% | 4.52% | 7.62% | 1.84% | 6.88% | 0.67% |
| NS(=O)(=O)c1ccc(Nc2cc(-c3ccc(O)c(F)c3)n[nH]2)cc1 | -3.49% | 2.54% | -2.22% | -1.97% | -1.79% | -0.95% | -0.99% | 0.41% | 8.64% | 0.26% | 4.97% | 1.26% | 11.7% | -5.49% | 39.3% | -0.77% | 6.93% | 0.26% | 7.33% | 0.4% |
| O=C(Nc1n[nH]c2cc(-c3ccccc3)ccc12)C1CC1 | 7.04% | 0.55% | 1.05% | 3.04% | 2.8% | 5.91% | 4.31% | 4.97% | 9.42% | 5.89% | 9.09% | 2.2% | 5.77% | 5.64% | 3.69% | 6.55% | 31.4% | 3.14% | 10.2% | 1.54% |
| COC(=O)Nc1nc2ccc(Sc3ccc(NC(=O)Nc4cc(C(F)(F)F)ccc4F)cc3)cc2[nH]1 | 4.23% | -1.02% | 0.05% | 0.97% | 0.6% | 4.28% | 12.6% | 1.73% | 2.38% | 1.35% | 1.81% | -1.27% | -0.2% | -2.18% | -2.88% | -0.03% | 4.58% | 0.6% | 1.48% | 0.92% |
| C[C@@H](Oc1cc(-n2cnc3ccc(OC4CCN(C)CC4)cc32)sc1C(N)=O)c1ccccc1Cl | 1.99% | -3.12% | -1.54% | 1.32% | 2.41% | 3.38% | 3.91% | 3.46% | 8.24% | 4.33% | 8.01% | 2.31% | 5.68% | 6.66% | 26.9% | 3.58% | 17.6% | 3.77% | 21% | 2.47% |
| NC(=O)c1ccc(Oc2nccc(-c3c(-c4ccc(F)cc4)ncn3C3CCNCC3)n2)cc1 | -3.98% | 0.57% | 1.94% | 0.01% | 1.79% | 17.6% | 30.8% | 2.78% | 4.16% | 3.42% | 6.64% | 1.51% | 2.24% | 7.28% | 11.6% | 3.92% | 4.27% | 3.56% | 4.79% | 2.73% |
| Cc1ccc(C(=O)NC(C)C)cc1-c1ccc(C(=O)NCC2CC2)cc1 | -2.3% | -3.07% | -1.07% | -1.44% | -1.8% | 0.42% | 9.15% | 0.27% | 0.65% | 0.19% | -0.42% | 1.15% | 0.5% | -2.85% | -2.99% | -1.07% | -0.97% | -0.04% | 1.12% | 0.38% |
| COc1cc(Nc2ncc(-c3ccccc3)o2)cc(OC)c1OC | 1.28% | -1.54% | 1.6% | -1.14% | -0.59% | -1.98% | -2.22% | 2.34% | 15.6% | 2.51% | 22.1% | 2.46% | 13.4% | -0.49% | 5.74% | 4.6% | 30.4% | 1.26% | 24.2% | 2.94% |
| c1ccc(Oc2ccc(Nc3ncc(-c4ccccc4)o3)cc2)cc1 | 0.04% | 0.28% | -1.82% | 0.81% | 0.09% | 1.72% | 1.73% | 1.66% | 0.44% | -0.01% | -0.43% | -0.01% | 0.55% | 2.47% | 2.86% | 1.08% | 4.15% | 0.86% | 2.44% | -0.89% |
| Fc1ccc(-c2ncn(CCCN3CCOCC3)c2-c2ccncc2)cc1 | 2.3% | -1.56% | 5.36% | -0.27% | -0.32% | 3.13% | 14.5% | 0.51% | 0.81% | 2.21% | 22% | 0.52% | 0.72% | -0.32% | -0.03% | -0.96% | 0.15% | -1.39% | -0.24% | -1.95% |
| COc1ccc(C2=C(N3CCc4ccccc43)C(=O)NC2=O)cc1 | 4.07% | 2.43% | 0.92% | 2.76% | 1.74% | 4.85% | 5.21% | 3.48% | 5.45% | 3.65% | 4.14% | 1.18% | 2.26% | 4.31% | 7.73% | 3.88% | 6.21% | 1.85% | 4.28% | -0.02% |
